Experimental findings from PubChem BioAssay (Tox21) are described below.

Values without a mark were called inactive. Results filed as inconclusive are left out. Calls of active or inactive are those of the source. Unless noted, the call rests on the fitted dose curve; in most records, active means well fitted curve in the direction sought with a large enough effect in the repeat runs; inconclusive means weak or mixed curves; inactive means no such curve, though single readings can be large; an effect the other way counts as inactive or inconclusive.

Assay [1] can be described thus: qHTS assay to identify small molecule agonists of H2AX (AID 1224845; active means well fitted activation curve with a large enough effect in the signal ratio in the repeat runs, not every such curve was filed as active; the % refers to the signal ratio). In short, it runs like this: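 Wild-type CHO-K1 cells plated overnight, then exposed 3 hr at 37C to compounds at 15 concentrations (0.76% DMSO). Lysed, then HTRF anti-pH2AX(S139)-cryptate/anti-H2AX-d2 detection after 24 hr at room temperature; emissions 665 and 620 nm.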
For orientation: In qHTS, concentration-response curves come from the screen itself.

A short description of assay [2]: qHTS assay to identify small molecule agonists of the hypoxia (HIF-1) signaling pathway (AID 1224846; active means well fitted activation curve with a large enough effect in the signal ratio in the repeat runs, not every such curve was filed as active; the % refers to the signal ratio). In short, it runs like this:
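Hypoxia-pathway activation was scored as increased beta-lactamase from an HRE-controlled reporter in ME-180 cells; plated at 2,000 cells per well with 0.5% dialyzed FBS, they were exposed 17 hrs to compounds and then given CCF4-AM.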

Assay [3] is described as follows: qHTS RealTime-Glo MT Cell Viability Assay in HepG2 cells - 24 hour (AID 1224867). Further: nearly all actives have a fitted effect of over 50% in size. Further: potency means the concentration at half of the fitted maximal effect. In short, it runs like this:
(§1)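 Luminescence read-out: viable HepG2 cells reduce a prosubstrate to a NanoLuc substrate, giving a signal proportional to live cell number. Reads taken at 0, 8, 16, 24, 32 and 40 h of compound exposure at 37 C.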

A short description of assay [4]: qHTS RealTime-Glo MT Cell Viability Assay in HEK293 cells - 32 hour (AID 1224868). Further: nearly all actives have a fitted effect of over 50% in size. Further: potency means the concentration at half of the fitted maximal effect. Put shortly: (§2)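 Nonlytic real-time viability readout: viable cells convert prosubstrate to NanoLuc substrate, giving luminescence proportional to live cell number. HEK293, 600 cells/well, compound added after 5 h, continuous culture at 37 C.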
The nature of assay [5]: A CellTox Green Cytotoxicity Assay to monitor cytotoxicity in HEK293 cells - 0 hour (AID 1224869). Further: nearly all actives have a fitted effect of over 50% in size. Put shortly:
(§3)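 Seeding of HEK293 cells together with cytotoxicity dye preceded a 5 h incubation at 37 C/5% CO2. Test compounds in DMSO were then added and fluorescence monitored across 40 h.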

Assay [6] is described as follows: qHTS RealTime-Glo MT Cell Viability Assay in HepG2 cells - 40 hour (AID 1224870). Further: nearly all actives have a fitted effect of over 50% in size. Further: potency means the concentration at half of the fitted maximal effect. Put shortly: (§4)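 HepG2 cells mixed with RealTime-Glo MT reagents (NanoLuc plus cell-permeant prosubstrate) were seeded at 600 cells/well, incubated 5 h at 37 C/5% CO2, then pinned with compounds in DMSO; nonlytic luminescence tracked viability during 40 h treatment.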
Assay [7] in a line: A CellTox Green Cytotoxicity Assay to monitor cytotoxicity in HEK293 cells - 40 hour (AID 1224871). Further: nearly all actives have a fitted effect of over 45% in size. Further: potency means the concentration at half of the fitted maximal effect. In short, it runs like this: as §3
The nature of assay [8]: qHTS RealTime-Glo MT Cell Viability Assay in HEK293 cells - 16 hour (AID 1224872). Further: nearly all actives have a fitted effect of over 50% in size. Further: potency means the concentration at half of the fitted maximal effect. In short, it runs like this:
as §2

A short description of assay [9]: qHTS RealTime-Glo MT Cell Viability Assay in HepG2 cells - 8 hour (AID 1224873). Further: nearly all actives have a fitted effect of over 55% in size. Put shortly: as §4
The nature of assay [10]: qHTS RealTime-Glo MT Cell Viability Assay in HEK293 cells - 40 hour (AID 1224874). Further: nearly all actives have a fitted effect of over 50% in size. Further: potency means the concentration at half of the fitted maximal effect. The settings on record: RealTime-Glo luminescence; max response: hits give low values. In short, it runs like this:
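Tox21 screen in HEK293 using RealTime-Glo MT chemistry, with cells and reagent co-dispensed. Luminescence proportional to viable cell number was captured at intervals during 40 h compound exposure at 37 C.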

The nature of assay [11]: A CellTox Green Cytotoxicity Assay to monitor cytotoxicity in HEK293 cells - 24 hour (AID 1224875). Further: nearly all actives have a fitted effect of over 45% in size. Further: potency means the concentration at half of the fitted maximal effect. Put shortly: as §3
Assay [12] can be described thus: A CellTox Green Cytotoxicity Assay to monitor cytotoxicity in HepG2 cells - 16 hour (AID 1224876). Further: nearly all actives have a fitted effect of over 45% in size. Further: potency means the concentration at half of the fitted maximal effect. Put shortly: (§5)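 Nonlytic assay: viable cells exclude the dye, so fluorescence scales with cell death. HepG2 at 600 cells/well, compounds added after 5 h, signal read across 40 h.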
A short description of assay [13]: qHTS RealTime-Glo MT Cell Viability Assay in HepG2 cells - 32 hour (AID 1224877). Further: nearly all actives have a fitted effect of over 55% in size. Further: potency means the concentration at half of the fitted maximal effect. Put shortly: as §1
Assay [14] is described as follows: A CellTox Green Cytotoxicity Assay to monitor cytotoxicity in HepG2 cells - 24 hour (AID 1224878). Further: nearly all actives have a fitted effect of over 45% in size. Further: potency means the concentration at half of the fitted maximal effect. In short, it runs like this: as §5
The nature of assay [15]: A CellTox Green Cytotoxicity Assay to monitor cytotoxicity in HepG2 cells - 40 hour (AID 1224879). Further: nearly all actives have a fitted effect of over 40% in size. Further: potency means the concentration at half of the fitted maximal effect. Put shortly:
as §5

A short description of assay [16]: qHTS assay to identify small molecule agonists of the hypoxia (HIF-1) signaling pathway - cell viability counter screen (AID 1224844; calls by dose curve; further: nearly all actives have a fitted effect of over 50% in size). Put shortly:
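Multiplexed with the HRE beta-lactamase assay, this viability read used CellTiter-Glo luminescence (30 min, RT) on HRE-bla ME-180 cells treated 17 hrs with compounds in 0.5% dialyzed FBS medium.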

Assay [17] can be described thus: qHTS assay to identify small molecule antagonists of the estrogen related receptor (ERR) signaling pathway from Tox21 library (AID 1224848). Further: nearly all actives have a fitted effect of over 50% in size. Further: potency means the concentration at half of the fitted maximal effect. Put shortly: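 Screening used an ERR reporter line supplied by NTP, exposed for 18 h at 37 C to library compounds delivered in DMSO. Signal was luciferase luminescence developed with ONE-Glo at room temperature for 30 min.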

A short description of assay [18]: qHTS assay to identify small molecule agonists of the estrogen related receptor (ERR) signaling pathway from Tox21 library (AID 1224849; calls by dose curve; further: nearly all actives have a fitted effect of over 15% in size). The settings on record: ERR reporter cell line, ONE-Glo luciferase, 18 h; at 92.4 µM (top of the series) unless noted. Put shortly:
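Six hours post-seeding at 37 C/5% CO2, ERR cells receive DMSO-solubilised compounds; after 18 h at 37 C, ONE-Glo reagent is applied and luminescence recorded.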

Assay [19] is described as follows: qHTS assay to identify small molecule agonists of H2AX - cell viability counter screen (AID 1224847; calls by dose curve; further: nearly all actives have a fitted effect of over 30% in size; further: potency means the concentration at half of the fitted maximal effect). Put shortly: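 Cells plated first: CHO-K1, 1000 per well in 10% FBS medium, incubated overnight at 37C. Then 15-point compound titration added (final DMSO 0.76%) for 3 hr. Finally CellTiter-Glo added and luminescence read.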
On the % scale 0 is the no-effect control and ±100 the full control effect.

`Cc1c(F)c(F)c(COC(=O)C2C(/C=C(\Cl)C(F)(F)F)C2(C)C)c(F)c1F` (stereo not given): the Potency entry in assay [1], in [3], in assay [4], in assay [5], in assay [6] and in assay [7] was “inactive” throughout. The Potency entry in assay [8], in assay [9], in [11], in [12], in [13] and in assay [14] was “inactive” in each case. In assay [15], the Potency result was “inactive”. The compound was classed as inactive in assay [2]. In [10], the max response was 6.54%.
`CC(c1ccc(O)cc1)(c1ccc(O)cc1)c1ccc(O)cc1`: the Potency entry in [16], in assay [3], in [5], in assay [7], in assay [9] and in assay [11] was “inactive” in each case. The Potency entry in assay [12], in assay [13] and in assay [14] was “inactive” throughout. The Potency in [17] was 54.5 µM (active); in assay [4], 54.9 µM (active). Besides, the activity change, positive = activation in [18] was -42.4%.
Regarding `CS/C(C)=N/OC(=O)N(C)SN(C)C(=O)O/N=C(\C)SC`, the Potency entry in assay [1] and in [5] was “inactive” in each case. Moreover, the outcome in [2] was inactive. Moreover, the activity change, positive = activation in assay [18] is -68.2%. For the same compound, the Potency in [4] is 49 µM (active); in assay [7], 49 µM (active); in [8], 38.9 µM (active); in assay [10], 43.6 µM (active); in [14], 54.9 µM (active); in [15], 54.9 µM (active).
In the case of `II`, the Potency entry in assay [1], in [4], in assay [5] and in [8] was “inactive” throughout. In addition, the Potency in assay [19] is 80 µM (active); in [3], 15.5 µM (active); in assay [6], 5.49 µM (active); in assay [7], 38.9 µM (active); in [11] it was 38.9 µM (active); in assay [12] it was 38.9 µM (active). The Potency was 7.76 µM (active) in assay [13], 34.7 µM (active) in [14] and 38.9 µM (active) in assay [15]. Moreover, the max response in [10] is -3.85%.
For the compound `CN(C)c1ccc(N(C)C)cc1`, the Potency entry in [16], in assay [3], in assay [5], in assay [7], in assay [8] and in [9] was “inactive” each time. The Potency result in assay [11], in [12], in assay [13], in assay [14] and in assay [15] was “inactive” each time. For the same compound, the outcome in assay [2] was inactive.
For the compound `C=CC(=O)OCCCCO`, the Potency entry in assay [16], in assay [19], in [17], in assay [4], in [5] and in [6] was “inactive” throughout. Also, the Potency result in assay [7], in assay [11], in assay [12], in assay [13], in [14] and in [15] was “inactive” throughout. In assay [18], the activity change, positive = activation was 68.3% (active). Further, in [10], the max response was 18.2%.
Take `CCCCCCCCCC(=O)O[C@H]1CC[C@H]2[C@@H]3CCC4=CC(=O)CC[C@@H]4[C@H]3CC[C@]12C`: the Potency result in assay [16], in assay [19], in [3], in [4], in assay [5] and in assay [6] was “inactive” each time. For the same compound, the Potency result in assay [7], in assay [11], in assay [12], in assay [13], in assay [14] and in [15] was “inactive” in each case. In addition, the max response in [10] is 3.16%.
